Data taken from the antibiotic and cytotoxicity screens of Wong et al. (2023).
Among all 39,000 compounds or so, about 1,500 (3.8%) were called active. This is one part of a sample in which actives are shown more often than they occur.

These compounds were tested on HSkMC (human skeletal muscle cells) (assay: cytotoxicity call (relative viability < 0.9)). Conditions: 10 µM.

Compound | cytotoxicity call
CC1OC(OC2C(O)CC(OC3C(O)CC(OC4CCC5(C)C(CCC6C5CC(O)C5(C)C(C7=CC(=O)OC7)CCC65O)C4)OC3C)OC2C)CC(O)C1O (centres undefined) | active
C[C@H](CO)N1C[C@H](C)[C@H](CN(C)Cc2ccc(Cl)c(Cl)c2)Oc2ccc(NS(=O)(=O)c3cccs3)cc2CC1=O | inactive
CNC[C@H]1Oc2c(NS(=O)(=O)c3cn(C)cn3)cccc2C(=O)N([C@H](C)CO)C[C@H]1C | inactive
COCC#Cc1cnc2c(c1)C(=O)N([C@@H](C)CO)C[C@H](C)[C@@H](CN(C)C(=O)CN1CCOCC1)O2 | inactive
C[C@H]1CCCCO[C@H](CN(C)CC2CC2)[C@@H](C)CN([C@@H](C)CO)C(=O)c2cc(NC(=O)C3CCCCC3)ccc2O1 | inactive
C[C@H](CO)N1C[C@H](C)[C@@H](CN(C)Cc2ccc(Oc3ccccc3)cc2)Oc2ccc(NC(=O)Nc3cccc4ccccc34)cc2C1=O | inactive
C[C@@H]1CN([C@@H](C)CO)C(=O)c2cccc(NC(=O)c3cnccn3)c2O[C@@H]1CN(C)CC1CCCCC1 | inactive
C[C@@H]1CCCCO[C@@H](CN(C)Cc2ccc(Cl)c(Cl)c2)[C@@H](C)CN([C@@H](C)CO)C(=O)c2cc(NC(=O)CCC(F)(F)F)ccc2O1 | inactive
Cc1noc(C)c1NC(=O)N(C)C[C@H]1Oc2c(NC(=O)Nc3ccc(C(F)(F)F)cc3)cccc2C(=O)N([C@H](C)CO)C[C@@H]1C | inactive
COc1ccccc1CN1C[C@@H](C)[C@H](OC)CN(C)C(=O)c2cc(NC(=O)Nc3ccccc3OC)ccc2OC[C@H]1C | inactive
COC(=O)C[C@H]1CC[C@@H]2[C@H](COC[C@H](O)CN2S(=O)(=O)c2cn(C)cn2)O1 | inactive
C[C@H]1CCCCO[C@@H](CN(C)C(=O)Nc2ccc3c(c2)OCO3)[C@@H](C)CN([C@@H](C)CO)C(=O)c2cc(NC(=O)c3ccccc3)ccc2O1 | inactive
CS(=O)(=O)Nc1ccc2c(c1)[C@@H]1C[C@H](CC(=O)NCc3ccc(-c4ccccc4)cc3)O[C@@H](CO)[C@@H]1O2 | inactive
COc1ccc(CN(C)C[C@H]2OCCCC[C@H](C)Oc3ccc(NC(=O)NC(C)C)cc3C(=O)N([C@H](C)CO)C[C@H]2C)cc1 | inactive
C[C@H]1CN([C@@H](C)CO)C(=O)c2cccc(NC(=O)Nc3ccccc3)c2O[C@H]1CN(C)Cc1ccc(C(F)(F)F)cc1 | inactive
CCc1nc2ccc(C(=O)Nc3cccc(OCC(=O)N(C)C)c3)cn2c1N(C)Cc1cc2ccccc2s1 | inactive
CO[C@@H]1[C@@H](O[C@@H]2O[C@H](C)[C@@H](O[C@H]3C[C@@](C)(O)[C@@H](OC(=O)CC(C)C)[C@H](C)O3)[C@H](N(C)C)[C@H]2O)[C@@H](CC=O)C[C@@H](C)[C@@H](O)/C=C/C=C/CC(C)OC(=O)C[C@H]1OC(C)=O (some centres undefined) | active

Compound | cytotoxicity call
C[C@H]1[C@H]([Si](C)(C)F)[C@@H](CC(=O)N2Cc3ccccc3C[C@H]2CO)O[C@]12C(=O)N(c1ccccc1)c1ccccc12 | inactive
CC(C)(O)c1ccccc1CC[C@@H](SCC1(CC(=O)O)CC1)c1cccc(/C=C/c2ccc3ccc(Cl)cc3n2)c1 | active
CO/N=C1\C[C@]2(C[C@@H]3C[C@@H](C/C=C(\C)C[C@@H](C)/C=C/C=C4\CO[C@@H]5[C@H](O)C(C)=C[C@@H](C(=O)O3)[C@]45O)O2)O[C@H](/C(C)=C/C(C)C)[C@H]1C | active
C[C@H](CO)N1C[C@H](C)[C@@H](CN(C)Cc2ccccc2)Oc2ccc(NC(=O)Nc3ccc(C(F)(F)F)cc3)cc2C1=O | active
COc1ccc(NC(=O)N(C)C[C@H]2OCCCC[C@@H](C)Oc3ccc(NC(=O)c4ccccc4)cc3C(=O)N([C@H](C)CO)C[C@@H]2C)cc1 | inactive
CCCCCCc1ccc(O)cc1O [listing 1 of 2 here] | active
COc1ccccc1[C@@H](NC(=O)C1CCN(CCOc2ccc(Cl)cc2Cl)CC1)c1ccccn1 | inactive
COCC(=O)Nc1ccc2c(c1)CC(=O)N2 | inactive
CCCCCCc1ccc(O)cc1O [listing 2 of 2 here] | active
C[C@H]1CN([C@@H](C)CO)C(=O)c2ccccc2-c2ccccc2CO[C@@H]1CN(C)Cc1cccc(C(F)(F)F)c1 | inactive
C[C@H]1CCCCO[C@@H](CN(C)C(=O)Nc2cccc3ccccc23)[C@@H](C)CN([C@@H](C)CO)C(=O)c2cc(NC(=O)C3CCCCC3)ccc2O1 | inactive
CC(N)(Cc1ccc(O)c(O)c1)C(=O)O (centres undefined) [listing 1 of 2 here] | inactive
C[C@@H]1CN([C@@H](C)CO)C(=O)c2cccc(NC(=O)Nc3ccc(F)cc3)c2O[C@@H]1CN(C)Cc1ccc(Cl)c(Cl)c1 | active
C[C@@H]1CN([C@@H](C)CO)C(=O)c2cc(NC(=O)NC3CCCCC3)ccc2O[C@@H](C)CCCCO[C@H]1CN(C)C(=O)Nc1ccc2c(c1)OCO2 | active
CC(N)(Cc1ccc(O)c(O)c1)C(=O)O (centres undefined) [listing 2 of 2 here] | inactive
C[C@@H]1CN([C@H](C)CO)C(=O)Cc2cc(NC(=O)Cn3cnnn3)ccc2O[C@H]1CN(C)S(=O)(=O)c1cccs1 | inactive
C[C@H](CO)N1C[C@H](C)[C@H](CN(C)Cc2ccc(-c3ccccc3)cc2)Oc2c(NC(=O)Nc3ccc(F)cc3)cccc2C1=O | inactive
